Compound activity deposited in PubChem by National Center for Advancing Translational Sciences (NCATS).
Pf Dd2 growth: Plasmodium falciparum Dd2 growth inhibition; 4.3% of 120,000 active; AID 1347417; Potency, µM (top dose mostly 28.9 µM), for inactives: at the top dose activity, negative = inhibition, hits mostly inhibitors; P. falciparum Dd2 growth, SYBR Green, 72 h; active = well fitted inhibition curve with a large enough effect;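 note: plate controls were DMSO vehicle for no effect and reference drug for full effect; nearly all actives have a fitted effect of over 65% in size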
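Readout: SYBR Green fluorescence, 485 nm excitation, 535 nm emission, after ~16 h lysis at 37C. Before that, Dd2-infected red cells (2.5% hematocrit) grew 72 h with compound, 29 uM top final concentration.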
Active calls of the source: *; i = inactive; [ ] = another dose, or the depositor's remark. Many of the other results were omitted from the sample, so hits are more common in it than they were. Potency is the fitted concentration of half-maximal effect.

SMILES	Pf Dd2 growth
Cn1cc(-c2cccc(CCOc3cnc4c(ccn4CC(=O)O)c3)c2)cn1	i
O=C(c1ccc(Cl)cc1)c1cn(Cc2ccccc2)c2cc3c(cc2c1=O)OCCO3	11µM*
Cc1ccc(CN2CCC[C@H]2C(=O)N2CCCCCCNC(=O)CC2)o1	i
CCN(CC)C(=O)c1sc2c(c1C)c(=O)n(CCc1ccccc1)c(=O)n2Cc1ccc(C)cc1	11µM*
Cc1ccc(C(=O)NC[C@H]2C[C@@H]3CCN2C[C@@H]3c2cc(-c3ccccc3Br)nc(C)n2)cc1	-9%
CCn1ccc(C(=O)Nc2ccc3ncnc(N4CCCC4)c3c2)n1	i
CCc1nc(-c2c3n(c(=O)n(CC(=O)Nc4ccc(Cl)cc4F)c2=O)CCCC3)no1	i
Cc1ccc(C(=O)N2CCCC3(CC(c4cccc(C(F)(F)F)c4)=NO3)C2)cc1 (stereo not drawn)	-6%
O=C(c1ccc(C2CCCNC2)cc1)N1CCC(Oc2cccc(F)c2)CC1 (stereo not drawn)	13µM*
CC(C(=O)N1CCN(c2cc(-c3ccccc3)[nH]n2)CC1)c1ccccc1 (stereo not drawn)	-19%
O=C(CC[C@H]1NC(=O)c2ccccc2NC1=O)Nc1n[nH]c(CCc2ccccc2)n1	-4%
Cc1ccc(C)c(C(=O)N2CCC3(CC2)N=C(c2ccccc2)NO3)c1	i
Cc1cc(C)cc(C(=O)Nc2ccc(-c3nnc4n3CCCC4)cc2)c1	i
CCC(=O)Nc1cccc(C2OC(=O)N(Cc3ccc(C)cc3)C2C(=O)NCCOC)c1 (stereo not drawn)	i
COCCOC1CCOC2(CCN(C(=O)Nc3cccc(F)c3)CC2)C1 (stereo not drawn)	-17%
CC(=O)N1CCCN(C(=O)[C@@H]2Cc3cn(C)c4cccc(c34)[C@H](CC(C)C)N2)CC1	-6%[44.1 µM]
COc1ccc(NC(=O)c2ccc(-c3cccc(Cl)c3C)o2)cc1	10%
COCc1cc(=O)n(CC(=O)Nc2ccccc2OC)c(N2CCOCC2)n1	-9%
O=C(c1cccc(C(F)(F)F)c1)N1CCN(C2CCN(Cc3cccnc3)C2=O)CC1 (stereo not drawn)	-8%
O=C(O)CC[C@@H]1CN(c2nnnn2-c2ccccc2)CC[C@@H]1N1CCOCC1	8%
CCOC(=O)c1c(C)oc2nc(C)nc(NCCCN3CCN(c4ccccc4)CC3)c12	-13%
COc1ccc(NC(=O)C2=C(C)Nc3nc(SCc4ccc(Cl)cc4)nn3C2c2cccc(OC)c2OC)cc1 (stereo not drawn)	i
O=C(Nc1ccc2nc(SCC(=O)N3CCCC3)sc2c1)c1ccccc1	-14%
Cn1nccc1CN1CC2(C1)NC(=O)c1ccccc1O2	-17%[44.1 µM]
COc1ccccc1OCC(=O)N1CC[C@@](O)(C2CCOCC2)[C@H](C)C1	5%
SMILES	Pf Dd2 growth
CCc1ccc(-c2cn3c(n2)sc2cc(C(=O)NCCCc4ccccc4)ccc23)cc1	i
COc1ccc(N2CCN(C(=O)Cn3c(-c4cccc(Cl)c4)nc(C)c(CCO)c3=O)CC2)cc1	i
O=C(Nc1ccc(F)cc1F)N1CCC(OC2CCN(Cc3ccccc3)CC2)CC1	i
CC(C)c1noc(-c2cn(C3CCCN(C(=O)c4ccncc4)C3)nn2)n1 (stereo not drawn)	129%
COCCN1C(=O)c2ccccc2C(C(=O)Nc2ccc(OC)c(Cl)c2)C12CCCC2 (stereo not drawn)	-8%
Cc1cccc(CSc2nc3cc(C(=O)NC4CCCC4)ccc3c(=O)n2Cc2ccccc2)c1	18%
CNC(=O)NC[C@H]1CCN(Cc2ccc(F)cc2F)C[C@H]1N(C)C	-13%
COc1cc2c(cc1OC1CCCC1)NC(=O)C21CCN(c2ncc(F)cn2)CC1	i
CCCN(CC1CCOC1)S(=O)(=O)c1ccc(F)c(Cl)c1 (stereo not drawn)	i[5.79 µM]
O=C(C1CCOCC1)N1CCCC(CCc2ccccc2C(F)(F)F)C1 (stereo not drawn)	-10%
COCCNc1nc(-c2c(C)noc2C)cc2cc(CO)oc12	-10%[44.1 µM]
CC(C)N1CCC2(CC1)CN(C(=O)C1CCOCC1)Cc1ccccc1O2	i
CC(c1cccc(-c2nc3c(cc2C(N)=O)CCC3)c1)N1CCCC1 (stereo not drawn)	-13%
O=C(NC[C@H]1O[C@@H](CO)[C@@H](O)[C@H]1N1CCN(c2ccc(F)cc2)CC1)c1cccs1	-11%
O=C(C1CCC(=O)N(C2CCCCCC2)C1)N1Cc2ccccc2C1 (stereo not drawn)	-12%
Cc1ccc(C)c(NC(=O)N2CC(n3cc(COc4ccccc4)nn3)C2)c1	-8%
Cc1ccc(C2Cn3nnc(C(=O)N4CCN(C(=O)c5cccc(F)c5)CC4)c3CO2)cc1 (stereo not drawn)	-10%
C=C[C@H]1CN2CC[C@H]1C[C@@H]2CNC(=O)Nc1ccc(C(C)=O)cc1	-31%[44.1 µM]
COC1CCC12CCN(C(=O)c1cccc(C)c1)CC2 (stereo not drawn)	0%
COc1cccc(C(=O)NC(c2ccc(Cl)cc2)c2cc(Cl)c3cccnc3c2O)c1 (stereo not drawn)	3.2µM*
O=C(Nc1ccc2ncnc(N3CCCCC3)c2c1)c1ccsc1	i
Cc1ccc(-c2noc([C@@H]3CCCN3C(=O)CCCc3ccccc3)n2)cc1	11µM*
COCCc1noc(CC2CCOC3(CCN(C(=O)NC(C)(C)C)CC3)C2)n1 (stereo not drawn)	-14%
CNC(=O)CCn1ncc2cc(OCc3ccccc3-c3ccc(OC)cc3C)ccc21	5.6µM*
Cc1cnc(CC2CCN(S(=O)(=O)c3cn(C)cn3)C2)n1Cc1ccccc1 (stereo not drawn)	-19%
SMILES	Pf Dd2 growth
Cc1ccc(NC(=O)CN2CCSc3ccc(S(=O)(=O)N4CCCC4)cc32)cc1	7.9µM*
CCO[C@H]1C[C@@H](O)C12CCN(c1ccc(C#N)cn1)CC2	-2%
COc1cc2c(cc1OC1CCCC1)NC(=O)C21CCN(c2nc(C)cc(C)n2)CC1	11µM*
CS(=O)(=O)N[C@H]1[C@H](O)[C@H](O)C[C@@H]1c1ccccc1	-6%[44.1 µM]
COc1cccc(OCc2nc(C(=O)N3CC4C[C@@H]5CC3C[C@H](C4)C5)co2)c1	10µM*
COCCNC(=O)c1ccc2c(c1)N(C)C(CC(=O)N1CCNC(=O)C1)CO2 (stereo not drawn)	-19%
Cc1ccc(-n2ncc(C(=O)NCCN3CCCC3)c2C2CCN(C(=O)OC(C)(C)C)CC2)cc1C	i
CCNC(=O)NC[C@H]1C[C@@H]2CCN1C[C@@H]2c1cc(-c2cccs2)nn1C	i
O=C(C1CC(=O)N(c2n[nH]c3ccccc23)C1)N1CCC(c2noc3cc(F)ccc23)CC1 (stereo not drawn)	i
COc1ccc2c(c1)C1(CCN(S(=O)(=O)c3cccc(Cl)c3)C1)C(=O)N2C (stereo not drawn)	11µM*
COc1ncccc1CNC[C@H]1O[C@@H]2C[C@@H](CC(=O)NC(C)C)O[C@@H]2[C@@H]1O	5%[44.1 µM]
O=C(Nc1ccc(F)cc1)c1ccc(CN2C(=O)NC3(CCOCC3)C2=O)cc1	-23%
CN(C)C(C(=O)N1CCN(Cc2nccn2C)CC1)c1cccc(F)c1 (stereo not drawn)	-5%
CCS(=O)(=O)N1CCCC(Cc2ncc(C)n2C(C)C)C1 (stereo not drawn)	i
Cc1ccc(S(=O)(=O)N2CCn3c(n[nH]c3=O)C2)c(C)c1	-5%
Cc1ccc(NC(=O)C2CCCN2S(=O)(=O)c2cccc3nsnc23)c(Br)c1 (stereo not drawn)	7.1µM*
COc1cc(=O)n2c(c1C(=O)N1CCN(c3ccc(C)cc3)CC1)CCCC2	i
